# PubChem BioAssay (NCATS)
# Inconclusive results are not listed. The source made the active and inactive calls. Calls come from the whole dose curve; as a rule, active = well fitted inhibition curve with a large enough effect; inconclusive = small, poorly fitted or top-dose-only effect, or effect the other way; inactive = flat fitted curve, though single readings scatter.
# Molecular target: Ubiquitin carboxyl-terminal hydrolase 2 (Homo sapiens) (UniProt O75604)
# Assay: qHTS Validation Assay for Inhibitors of Ubiquitin-specific Protease USP2a Using CHOP2 as the Reporter (AID 463106)
# Settings: USP2a cleavage of CHOP2 reporter, enzymatic; series mostly up to 38.3 µM
# From the text: NIH Molecular Libraries Screening Centers Network [MLSCN]
# NIH Chemical Genomics Center [NCGC]
# PI Name: Nicholson, Ben. Progenra Inc, Malvern, PA
# Homeostasis of cellular proteins is maintained through a combination of synthesis and degradation. The pathway that accounts for the majority of protein degradation is the ubiquitin-proteasomal pathway. Ubiquitin (Ub) is highly conserved in all cells and the generation of a multi-Ub chain typically targets proteins for degradation by the proteasome. However, ubiquitination is highly reversible and dynamic. Deubiquitination, the reverse process, is catalyzed through the action of enzymes referred to as isopeptidases or deubiquitinating enzymes (DUBs). This group of enzymes is collectively responsible for maintaining adequate pools of free ubiquitin and regulating the ubiquitination status of cellular proteins. The class of DUBs referred to as the ubiquitin-specific proteases (USP) family functions endoproteolytically to cleave Ub chains from a wide range of protein substrates. USP2a deubiquitinates fatty acid synthase (FASN) which has recently been identified as an emerging oncology target. To identify inhibitors of USP2a a cell-free assay was employed.
# The reporter enzyme chosen is an enterokinase called CHOP2, which is activated when the Ub is cleaved by USP2. The free and now activated reporter can subsequently act on its reporter substrate. […] The assay was developed by Progenra, Inc. and has been licensed for sale by LifeSensors, Inc. as Ub-CHOP2-Reporter-Kit (#PR1101).
# NCGC Assay Protocol Summary:
# The assay buffer, prepared fresh at the day of the assay, contains 20mM Tris-HCl pH 8.0, 2mM CaCl2, 2mM beta-Mercaptoethanol, 0.05% CHAPS. 3ul of 20nM (10nM final) USP2 core, which is stored on ice, is dispensed into a medium-binding black solid Kalypsys 1,536 well plate using the Kalypsys dispenser. The assay plate is then pinned with 23nL compound with the Kalypsys pintool in columns 5-48. The controls are pinned as follows: column 1 two-fold dilutions of 2M NEM in duplicate; column 2 2M NEM (final concentration 38.2mM); column 3&4 DMSO. The assay plate is incubated at RT for 30min. Subsequently, 1.5uL of 100nM (25nM final) Ub-CHOP2 and 1.5uL of 100nM (25nM final) Reporter Substrate (both stored on ice and protected from light) were dispensed into the plate using the Kalypsys dispenser. Plates were read after 60min RT incubation on a ViewLux (Perkin Elmer) plate reader using the following wavelengths Ex 485nm /Em 531nm.
# Data were normalized to the to AC100 inhibition (NEM). Concentration-response curves were fitted to the normalized data and the concentration-response curves were then classified based on curve quality (r2), response magnitude and degree of measured activity. The time zero reading was used to flag fluorescence artifacts.
# Keywords: ubiquitination, deubiquitination, proteases, profluorescent, MLSMR, MLPCN, NIH Roadmap, qHTS, NCGC
# Chain of Ubiquitin carboxyl-terminal hydrolase 2 (Homo sapiens) (O75604 whole entry, looked up): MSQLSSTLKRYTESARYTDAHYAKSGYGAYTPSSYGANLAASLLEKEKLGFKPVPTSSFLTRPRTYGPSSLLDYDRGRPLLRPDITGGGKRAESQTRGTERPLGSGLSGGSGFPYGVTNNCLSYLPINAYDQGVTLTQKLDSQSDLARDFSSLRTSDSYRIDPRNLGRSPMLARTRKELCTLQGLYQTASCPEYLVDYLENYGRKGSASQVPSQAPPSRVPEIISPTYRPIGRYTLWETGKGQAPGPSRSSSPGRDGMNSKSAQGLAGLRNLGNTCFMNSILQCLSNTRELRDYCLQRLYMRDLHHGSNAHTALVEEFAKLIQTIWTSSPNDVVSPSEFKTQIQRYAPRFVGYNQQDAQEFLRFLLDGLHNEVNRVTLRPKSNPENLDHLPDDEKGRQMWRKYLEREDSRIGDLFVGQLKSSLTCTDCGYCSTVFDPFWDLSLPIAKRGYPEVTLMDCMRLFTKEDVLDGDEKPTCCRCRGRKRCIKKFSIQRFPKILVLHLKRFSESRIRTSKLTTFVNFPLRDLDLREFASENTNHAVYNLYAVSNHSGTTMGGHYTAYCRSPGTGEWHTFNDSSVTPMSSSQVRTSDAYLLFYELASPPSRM
row,Compound,outcome
1,NC[C@H](O)c1ccc(O)c(O)c1,inactive
2,c1ccc([C@H]2CN3CCSC3=N2)cc1,inactive
3,OC(CN1CCC(Cc2ccc(F)cc2)CC1)c1ccc(Cl)cc1 (stereo not given),inactive
4,CC(C)NCC(O)COc1ccc(COCCOC(C)C)cc1 (stereo not given),inactive
5,Cc1[nH]c(=O)c(C#N)cc1-c1ccc2nccn2c1,inactive
6,CCCCNc1cc(C(=O)O)cc(S(N)(=O)=O)c1Oc1ccccc1,inactive
7,Cn1cnc([N+](=O)[O-])c1Sc1ncnc2nc[nH]c12,inactive
8,Cc1ccccc1C(OCCN(C)C)c1ccccc1 (stereo not given),inactive
9,O=c1n(CCCN2CCN(c3cccc(Cl)c3)CC2)nc2ccccn12,inactive
10,Cc1ccc(N(CC2=NCCN2)c2cccc(O)c2)cc1,inactive
11,Cc1[nH]c(=O)c(C#N)cc1-c1ccncc1,inactive
12,N[C@@H]1CONC1=O,inactive
13,CCOC(=O)C1=C[C@]2(CC)CCCN3CCc4c(n1c1ccccc41)[C@@H]32,inactive
14,NS(=O)(=O)c1cc2c(cc1Cl)NC=NS2(=O)=O,inactive
15,CC(C[N+](C)(C)C)OC(N)=O (stereo not given),inactive
16,C1COC(NC(C2CC2)C2CC2)=N1,inactive
17,CCOC(=O)N1CCC(=C2c3ccc(Cl)cc3CCc3cccnc32)CC1,inactive
18,O=C1CCc2cc(OCCCCc3nnnn3C3CCCCC3)ccc2N1,inactive
19,Clc1cccc(Cl)c1NC1=NCCN1,inactive
20,CC(C)C[C@H](NC(=O)[C@@H](O)[C@H](N)Cc1ccccc1)C(=O)O,inactive

row,Compound,outcome
1,O=C(O)COCCN1CCN(C(c2ccccc2)c2ccc(Cl)cc2)CC1 (stereo not given),inactive
2,O=C1CCC(N2C(=O)c3ccccc3C2=O)C(=O)N1 (stereo not given),inactive
3,CCN(CC)CCCC(C)Nc1ccnc2cc(Cl)ccc12 (stereo not given),inactive
4,NNCCc1ccccc1,inactive
5,CNC[C@H](O)c1cccc(O)c1,inactive
6,CC(=O)Oc1ccccc1C(=O)O,inactive
7,Cc1cn[nH]c1,inactive
8,Cc1oncc1C(=O)Nc1ccc(C(F)(F)F)cc1,inactive
9,NCCc1ccc(O)c(O)c1,inactive
10,C[C@]12CCC(=O)C=C1CC[C@@H]1[C@@H]2[C@@H](O)C[C@@]2(C)[C@H]1CC[C@]2(O)C(=O)CO,inactive
11,OC(CCN1CCCCC1)(c1ccccc1)C1CC2C=CC1C2 (stereo not given),inactive
12,CCCC(CCC)C(=O)O,inactive
13,NC(=O)c1cnccn1,inactive
14,CC(C)(C)NCC(O)c1ccc(O)c(CO)c1 (stereo not given),inactive
15,Cc1cccc(-c2[nH]c(C(C)(C)C)nc2-c2ccc3nccnc3c2)n1,inactive
16,Nc1ncnc2nc(-c3ccc(N4CCOCC4)nc3)cc(-c3cccc(Br)c3)c12,inactive
17,NC(N)=NC(=O)c1nc(Cl)c(N)nc1N,inactive
18,Nc1nc2ccc(OC(F)(F)F)cc2s1,inactive
19,O=NN(CCCl)C(=O)NCCCl,inactive
20,O=c1[nH]cnc2[nH]ncc12,inactive
